# Source: PubChem
# Gal4-VP16 FLuc: VP16 counterscreen qHTS for inhibitors of ROR gamma transcriptional activity; Drosophila S2 Gal4-VP16 UAS-luciferase, luminescence, 20 h; Potency, µM (top dose mostly 53.6 µM), for inactives: top-dose activity, negative = inhibition, usual class: inhibitors; hit rate 3.5% among 310,000;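 further: Gal4-VP16 expression switched on by copper sulfate through the metallothionein promoter; nearly all actives have a fitted effect of over 50% in size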
# RORgamma inh: qHTS for inhibitors of ROR gamma transcriptional activity; AID 2551, 2010; Drosophila S2 Gal4-RORgamma UAS-luciferase reporter, 20 h; hit rate 5.4% among 310,000; Nuclear receptor ROR-gamma (Mus musculus), P51450; Potency, µM (top dose mostly 53.6 µM), for the others: at the highest dose activity change, negative = inhibition, usual class: inhibitors; further: nearly all actives have a fitted effect of over 60% in size
# Target sequence (P51450 whole entry, looked up, the tested form may be a part): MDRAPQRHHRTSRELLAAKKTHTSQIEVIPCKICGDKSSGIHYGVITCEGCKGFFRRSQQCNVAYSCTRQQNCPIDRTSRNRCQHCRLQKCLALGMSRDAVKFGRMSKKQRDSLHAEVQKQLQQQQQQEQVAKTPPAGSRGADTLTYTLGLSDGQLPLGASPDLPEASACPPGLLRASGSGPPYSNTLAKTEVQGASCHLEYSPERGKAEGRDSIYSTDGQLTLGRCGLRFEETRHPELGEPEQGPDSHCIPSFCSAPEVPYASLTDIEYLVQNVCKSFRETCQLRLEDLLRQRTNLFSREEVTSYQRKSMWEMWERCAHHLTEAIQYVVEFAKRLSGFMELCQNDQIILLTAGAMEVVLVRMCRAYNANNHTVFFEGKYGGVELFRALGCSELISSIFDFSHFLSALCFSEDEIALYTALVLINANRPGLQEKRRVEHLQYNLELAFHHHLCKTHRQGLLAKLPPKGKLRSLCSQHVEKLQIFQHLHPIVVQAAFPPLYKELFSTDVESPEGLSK
#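 Luminescence from a UAS-regulated Photinus luciferase reporter in stably transfected Drosophila Schneider cells is measured; decreased signal marks ROR gamma inhibition. Fusion expression is induced by 700 uM copper sulfate for 20 hr.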
# Luc counter: Counterscreen for Luciferase (Kinase-Glo TM) Inhibition. Potency, µM (top dose mostly 38.3 µM), without a hit: top-dose activity change, negative = inhibition, usual class: inhibitors. Luciferin 4-monooxygenase (Photuris pensylvanica), Q27757. hit rate 0.28% among 200,000. Kinase-Glo luciferase, ATP luminescence, 8 min; further: nearly all actives have a fitted effect of over 60% in size
#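 Inhibition of Kinase-Glo luciferase light generation was assessed at 10 uM ATP in pH 7.2 imidazole buffer, with luminescence measured after eight minutes at ambient temperature.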
# Active calls of the source: *; u = inconclusive; x = no result given; [ ] = dose if it differs, or a comment. An excerpt weighted towards active compounds, which were near 6.4% of everything screened. The call rests on the fitted dose curve; in most records, active means well fitted curve in the direction sought with a large enough effect; inconclusive means small, poorly fitted or top-dose-only effect, or another doubt; inactive means no such curve, though single readings can be large; an effect the other way counts as inactive or inconclusive. On the % scale 0 is the no-effect control and ±100 the full control effect; potency means the concentration at half of the fitted maximal effect.
SMILES,Gal4-VP16 FLuc,RORgamma inh,Luc counter
Cc1ccc(NC(=O)C(=O)NCc2ccc(/C=N/NC(=O)c3c(C)nc4ccccn34)o2)cc1,1%,-9%,-2%
C/C(=N\NC(=O)c1cc(-c2cccnc2)nc2ccccc12)c1ccccc1O,3%,u,-2%
COc1ccc(C(=O)NCc2nnc(SCC(=O)Nc3ccccc3OC)n2C)cc1,-6%,-10%,0%
CCc1ccc(C2/C=C\CNC(c3ccccc3)C(=O)N2Cc2ccc(C)cc2)cc1 (stereo not drawn),-6%,-26%,x
COc1ccc(-c2cc(=O)oc3c(C)c(OC(C)C(=O)Nc4ccc(CN5CCOCC5)cc4)ccc23)cc1 (stereo not drawn),-1%,11%,x
CCOC(=O)c1ccc(NC(=S)NNC(=O)c2cc(-c3cccnc3)nc3ccccc23)cc1,-13%,-34%,x
COC(=O)C(C)Sc1nnc(-c2ccncc2)o1 (stereo not drawn),15%,5%,-6%
O=C(N/N=C\c1ccc([N+](=O)[O-])o1)c1ccc(O)cc1,u,u,-5%[17.1 µM]
COc1ccc2sc(NC(=O)c3ccco3)nc2c1,u,10µM*,-27%
COC(=O)NC(/C=C/c1ccccc1)C(C(C)=O)C(=O)OC (stereo not drawn),-18%,-3%,-1%
COc1cccc(O)c1CN1CCC(C(=O)Nc2ccc(Oc3cccnc3)cc2)CC1,4%,30%,x
O=C(N/N=C\c1cccc(O)c1)c1ccncc1,x,x,-2%[7.66 µM]
O=C(O)CC1S/C(=N\N=C2\C(=O)Nc3ccccc32)N(c2ccc(O)cc2)C1=O (stereo not drawn),8%,-22%,x
Cc1cccc(Nc2nc(N)nc(CCl)n2)c1,10µM*,u,x
Cc1cc(NC(=O)c2ccccc2C)n(-c2cccc(F)c2)n1,-11%,-8%,x
CC(=O)c1ccc(N2CCN(C(=O)c3ccc(Cn4c(=S)[nH]c5ccc(N6CCOCC6)cc5c4=O)cc3)CC2)cc1,25%,-8%,-1%
COc1ccc(NC(=O)CSCC(=O)NC2(C)CCS(=O)(=O)C2)cc1 (stereo not drawn),-3%,-25%,x
COC(=O)c1ccc(COC(=O)C(CCSC)NC(=O)COc2ccccc2)cc1 (stereo not drawn),5%,2%,x
CCc1nnc(NC(=O)c2ccc(Cl)c(S(=O)(=O)N3CCc4ccccc43)c2)s1,u,20µM*,2%
COc1ccc(NS(=O)(=O)c2cccc(C(=O)N/N=C/c3ccc(O)cc3)c2)cc1,-1%,-21%,5%
CCCCCCCCCCCCCCCCSCC(COC)COP(=O)([O-])OCC[N+](C)(C)C (stereo not drawn),-9%,10%,x
CCCC/C=C/[C@H](c1ccccc1)[C@H](CO)Cc1cnc2ccccc2c1,-8%,4%,x
N#CCCN(Cc1cccnc1)C(=O)c1sc2cc(F)ccc2c1Cl,u,-16%,-2%
CCN(CC)S(=O)(=O)c1ccc(N/N=C/c2cccnc2)nc1,2%,18%,x
COc1c(Cl)cc(Cl)cc1CNc1ccc(S(N)(=O)=O)cc1,-13%,29%,4%
SMILES,Gal4-VP16 FLuc,RORgamma inh,Luc counter
CC1=CC2=NC(=O)/C(=C\c3cccn3CCOc3ccc(C)c(C)c3)C(=N)N2O1,u,-44%,-2%
O=C1Nc2ccc(Br)cc2C1(O)c1ccc(F)cc1 (stereo not drawn),8%,-7%,x
Cc1ccccc1NC1=NC(=S)N(c2ccccc2)C12CCOC(C)(C)C2 (stereo not drawn),18µM*,6.3µM*,-6%
Cc1c(O)ccc(-c2n[nH]c(C(=O)O)c2-c2nc3ccccc3s2)c1O,4%,13%,x
CC1(C)CC(=O)C2=C(C1)NC(Nc1nc3ccccc3o1)=NC2c1ccccn1 (stereo not drawn),1.1µM*,3.5µM*,-1%
CCCN1CCN(C(=O)c2cc(COc3ccc4ncccc4c3)on2)CC1,20µM*,13µM*,x
CCc1cc2c(=O)[nH]c(N3CCCC3)nc2s1,0%,19%,-1%
COc1ccc(CNCC(O)COc2cccc3c2OC(C)(C)C3)cc1 (stereo not drawn),10µM*,-12%,0%
Fc1ccc(NC(=S)Nc2cccnc2)c(F)c1F,-3%,-21%,-1%
CC(C)(C)C1(O)CC(C(F)(F)F)=NN1C(=O)CCCc1ccccc1 (stereo not drawn),-16%,14%,-2%
CCOc1ccc(C(=O)/C=C/c2ccc(SC)cc2)cc1,2%,u,3%
CC(C)CC1COC(=O)N1 (stereo not drawn),-1%,7%,x
Cc1cccc(NC(=O)NCCc2ccc(Cl)cc2)c1,17%[10 µM],15%,0%
Nc1nc(SCC(=O)c2ccc(Br)cc2)c2[nH]cnc2n1,x,x,-9%[7.66 µM]
C=CCn1c(-c2cccn(Cc3ccc(Cl)cc3)c2=O)n[nH]c1=S,u,6.3µM*,-5%
COc1ccc(C(=O)N/N=C(\N)c2cc3ccccc3oc2=O)cc1,u,0.89µM*,x
N/C(=N\OC(=O)c1cccc([N+](=O)[O-])c1)c1ccccn1,-12%,u,13µM*
COc1cc(/C=N/NC(=O)c2ccccc2O)ccc1OC(=O)CC1SC(=O)NC1=O (stereo not drawn),4%,-46%,x
CC(Sc1nnc(-c2ccc(Cl)cc2Cl)n1Cc1ccccc1)C(=O)Nc1nccs1 (stereo not drawn),-21%,11µM*,-2%
Cc1cc(C)nc(N(C#N)CN2C(=O)c3ccccc3S2(=O)=O)n1,u,13µM*,13%
O=C(CCCSc1nc2ccccc2[nH]1)N1CCN(c2ccccc2)CC1,-3%,1%,0%
C=C[C@]1(C)CC(=O)[C@@]2(O)[C@@]3(C)C(O)CCC(C)(C)C3C(O)C(OC(C)=O)[C@@]2(C)O1 (stereo partly drawn),5%,1%,-1%
Cn1cccc1/C=N/n1c(-c2ccccc2)n[nH]c1=S,u,14µM*,-2%
CC(C)CC(=O)NC(=S)Nc1cccc(NC(=O)c2ccccc2)c1,u,u,-6%
COc1cc(/C=N/NC(=S)Nc2cccc(S(=O)(=O)N(C)C)c2)cc(OC)c1O,2.8µM*,3.2µM*,-3%
SMILES,Gal4-VP16 FLuc,RORgamma inh,Luc counter
Cc1ccc(/C=N/c2sc3c(c2C#N)CCC3)o1,6%,12%,11µM*
COc1ccc(NC(=O)Cc2ccccc2)cc1,-16%,5%,-2%
O=C1c2cccc3c([N+](=O)[O-])ccc(c23)C(=O)N1O,13µM*,u,x
CCOc1ccc(Br)cc1C(=O)N/N=C/c1ccc([N+](=O)[O-])cc1,0%,4%,3%
Cc1ccc2nc(C(Cl)(Cl)Cl)nc(N/N=C/c3ccncc3)c2c1,-3%,-14%,x
CCn1nc(C)cc1-c1nnc(SCC(=O)Nc2ccccc2)n1CCCOC,5%,-17%,x
CC1=C(C(=O)c2ccccc2)C(c2cn(-c3ccccc3)nc2-c2ccc(Cl)cc2)NC(=S)N1 (stereo not drawn),3.5µM*,5.6µM*,x
CC(C)(C)CC(=O)NC(=S)NCc1ccco1,u,4.5µM*,1%
COc1cc2c(cc1NC(=O)COC(=O)Cn1cnc3ccccc31)oc1ccccc12,3%[0.365 µM],2µM*,1%
